Measurements as given in PubChem BioAssay AID602270 (The Scripps Research Institute Molecular Screening Center, 2012).
Some of the results follow. Unmarked numbers belong to inactive results. The source made the active and inactive calls. Rule as the data show it: active = activation above about 4%; inactive = the rest.

Tested on: Methionine sulfoxide reductase A (Bos taurus)
Assay: bovine MsrA activators, retest, confirmation, biochemical, absorbance, HTS (AID 602270);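 also: enzyme coupled to thioredoxin and thioredoxin reductase with NADPH; 0% = vehicle wells and 100% = reference activator wells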
Conditions: purified bovine MsrA, absorbance read-out; at 10.6 µM; hits give high values

SMILES	activation
COc1cc(OC)c(C(=O)NCc2ccc3c(c2)OCO3)cc1OC	2.87%
COc1ccc2nc(N3CCCC(O)C3)c(C#N)cc2c1 (stereo not given)	-2.45%
O=c1c2cc(Br)ccc2nc(-c2cccc(Cl)c2)n1O	-1.14%
O=C(CCN1CCN(c2ccccc2)CC1)NNC(=S)Nc1ccccc1	-0.61%
NC1=CC(=O)C(=O)c2cccnc21	5.78% (active)
COC(=O)CN1C(=O)C(O)=C(C(C)=O)C1c1ccc([N+](=O)[O-])cc1 (stereo not given)	-2.94%
O=C(NC1=CC(=O)c2ccccc2C1=O)c1ccccc1	14.4% (active)
O=C(O)c1ccccc1NC(=O)c1ccccc1-c1ccccc1C(=O)O	-3.02%
COc1cccc(CNCCc2c[nH]c3ccccc23)c1OCc1ccccc1F	-2.23%
COc1ccc([C@H]2CC(=O)C=C(/C=C/c3ccccc3)C2)cc1	-2.68%
